# Compound activity (PubChem)
# Peg3 prom inh: inhibitors of Peg3 promoter; HeLa PEG-Prom luciferase reporter, luminescence, overnight; 1.7% of 360,000 active; inhibition, % at 20 µM; AID 588405;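 active means inhibition of at least 50% at 20 µM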
# LMP1 NFkB inh: Epstein-Barr LMP1 NF-kappaB reporter inhibition; LMP1-induced NF-kappaB luciferase reporter cells, luminescence; inhibition, % at 12.5 µM; 0.69% of 350,000 active; AID 504558; in the data active means inhibition above about 41%; inconclusive means no clear call, values can overlap the other calls;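 further: 0% = neutral control wells and 100% = reference inhibitor control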
# TROY signal inh: inhibitors of TROY-dependent NF-kB signaling. inhibition, % at 10 µM. Q293 LMP1-TROYcd NF-kB luciferase reporter, 4 h. 0.98% of 360,000 active;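 active means compounds whose plate-normalised and pattern-corrected inhibition of the luciferase reporter signal at the single screening dose is 50% or more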
# MITF TRPM1 inh: MITF TRPM1 promoter inhibition in SK-MEL-5 cells | SK-MEL-5 TRPM1 promoter luciferase, 24 h | inhibition, % at 12.5 µM | 0.83% of 330,000 active | AID 488899;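 active means mean inhibition across replicates of 60% or more, whatever share of single replicates reaches that level; inconclusive means some that reach 60%, reason not given; inactive means mean inhibition across replicates below 60%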
# TWEAK-Fn14 inh: blocks TWEAK-Fn14 interaction in a reporter cell assay. TWEAK-stimulated Fn14 reporter cells, luciferase luminescence, 8 h. inhibition, % at 10 µM. 2% of 360,000 active; in the data active means inhibition above about 50%
# HIF-2a block: blocks HIF-2a reporter activity; AID 624352; 0.72% of 360,000 active; 786-0 RCC cells HIF-2a reporter, luciferase luminescence, overnight; inhibition, % at 18.8 µM;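 active means inhibition of the luminescence signal of 40% or more relative to plate controls, in a single-dose primary screen at 18.75 µM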
# Starred values were filed as active, the others as inactive; ? = inconclusive; / = no result given. The list is not random: actives were taken first. Their share in the collection is about 4%.
SMILES,Peg3 prom inh,LMP1 NFkB inh,TROY signal inh,MITF TRPM1 inh,TWEAK-Fn14 inh,HIF-2a block
CC1=NN(C(=O)c2c(Br)cnn2C)C(O)(C(F)(F)F)C1 (stereo not given),8,-13,-4,-1,72*,12
CC(C)CC(NC(=O)c1ccco1)C(=O)Nc1ccc2c(c1)OCCO2 (stereo not given),2,-10,43,7,76*,7
CC(=O)OCC(=O)Nc1ccc(Cl)cc1Cl,-2,35,/,1,54*,4
CC(C)CCn1c(SCC(=O)NC2CCS(=O)(=O)C2)nc2cc(Cl)ccc2c1=O (stereo not given),0,3,-6,-2,-15,6
C=CC[C@H](CC(=O)N(CCO)Cc1ccccc1)C(=O)N[C@@H](COC(=O)[C@@H](CC=C)Cc1ccc(F)cc1)Cc1c[nH]c2ccccc12,60*,-2,35,1,70*,-37
COc1ccc(/C=C/c2nc(N)nc(-c3ccccc3O)n2)cc1,-99,-10,-74,-10,6,-90
CCc1c(C2(O)CCCCC2)[nH]c2cnccc12,0,1,-20,7,6,13
O=C(OCc1ccccc1)N1CCC2CC1c1ccc(N3CCN(Cc4ccc5c(c4)OCO5)CC3)cc12 (stereo not given),-120,/,-4,/,12,-137
Cc1cc(=O)n2c(n1)NC(Nc1cccc(C)c1C)=NC2c1ccccc1 (stereo not given),14,-2,-10,-13,5,16
O=C(N/N=C1/C(=O)c2cccc3cccc1c23)c1ccc(Cl)cc1,-52,4,-36,-7,106*,-72
CCN(CC)CCNc1cc(C)nc2c1C(=O)C(=O)C=C2N1CCCCC1,74*,-6,10,53,-5,-9
O=C1c2ccccc2-c2onc3ccc(NCc4ccco4)c1c23,-6,8,-17,23,-21,-49
COc1ccc(F)cc1-c1cc(C(=O)Nc2ccc(C)c(NS(C)(=O)=O)c2)[nH]n1,23,/,21,/,26,-38
O=C(c1ccc(F)cc1)N1CCN(C2=NS(=O)(=O)c3ccccc32)CC1,9,-4,7,9,12,16
CCCCNC(=O)CCC(=O)Nc1ccc2nc(N3CCN(C)CC3)cc(C)c2c1,3,-6,-11,-10,-3,7
CCOC1=C2CN(S(=O)(=O)c3ccc(C)cc3)[C@H](c3cccc4ccccc34)C[C@H]2C(C#N)(C#N)C(C#N)(C#N)C1,52*,/,1,/,16,15
CCCCN(C=O)c1c(CC)nc2c(OCCOc3ccc(F)cc3)cccn12,11,/,0,/,63*,-11
Cc1ccccc1-c1cc2c(nn1)-c1ccccc1C2=O,-81,2,85*,-12,46,-71
CN1c2ccccc2C(C)(C)C12C=Nc1c(ccc3ccccc13)O2 (stereo not given),-112,-11,70*,11,71*,-157
Cc1nc2c(-c3ccc(F)cc3)cnn2c(N)c1-c1ccc(F)cc1,-14,-32,74*,-54,78*,-89
COC(=O)c1ccc(NC(=O)c2cc3sccc3n2C)cc1,-161,-8,-24,-32,56*,-106
Cc1cc(C(=O)N2CCC2(C)C(=O)Nc2ccc3[nH]ncc3c2)nn1C (stereo not given),-1,/,-8,/,-1,10
Cc1cc(C)nc(SCC(=O)OCN2C(=O)c3ccccc3C2=O)n1,1,85*,-20,0,0,18
COc1ccc(CCn2c(C3CCCCC3)nc3c(c(=O)c4ccccc4n3C)c2=O)cc1,44,/,65*,/,0,32
O=C(CCC1CCN(C(=O)CC2=CCCCC2)CC1)NCc1ccc(F)cc1,1,3,2,/,-15,13
c1csc(-c2nc(CN3CCSCC3)cs2)c1,-57,30,15,4,60*,-77
CNS(=O)(=O)c1cccc(C(=O)NCC(C)(C)N2CCCCC2)c1,10,-8,-33,-4,42,13
Cc1nc(N)sc1-c1csc(Nc2ccccn2)n1,-270,-13,-6,1,11,-135
Cc1[nH]nc(NCCO)c1[N+](=O)[O-],0,6,-1,-13,10,18
CC1N(C)c2cc(NC(=O)c3ccco3)c(P(=O)(Nc3ccc([N+](=O)[O-])cc3)N3CCOCC3)cc2C1(C)C (stereo not given),3,-7,-4,-1,3,1
